The supplement of paper PMC8728848
Only a selection was taken, and the strongest signals are over-represented in it overall.

Experiments:
Experiment in all cases: glycan array binding signal (z-score within array); higher = stronger binding
Settings in all cases: glycan notation: IUPAC condensed, linker removed
GalNAc(b1-3)GlcNAc = target: GalNAc(b1-3)GlcNAc
In short: (§1)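 The binding signal is a Z-score computed within each array. Data were drawn from 3228 arrays in the Consortium for Functional Glycomics database, restricted to those with a known protein sequence. Scores were averaged over arrays of the same protein sequence at different concentrations or buffers, and over linkers, and negative values can be taken as non-binding.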

[1] = target: Glc(a1-6)Glc(a1-6)Glc(a1-6)Glc
In short: as §1

[2] = target: GlcNAc(a1-4)Gal(b1-3)GlcNAc
In short: as §1

[3] = target: GlcNAc(b1-2)Man(a1-3)[GlcNAc(b1-2)Man(a1-6)]Man(b1-4)GlcNAc(b1-4)[Fuc(a1-6)]GlcNAc
In short: as §1

[4] = target: GlcNAc(b1-3)Gal(b1-4)GlcNAc(b1-3)Gal(b1-4)GlcNAc(b1-3)Gal(b1-4)GlcNAc(b1-3)Gal(b1-4)GlcNAc(b1-2)Man(a1-3)[GlcNAc(b1-3)Gal(b1-4)GlcNAc(b1-3)Gal(b1-4)GlcNAc(b1-3)Gal(b1-4)GlcNAc(b1-3)Gal(b1-4)GlcNAc(b1-2)Man(a1-6)]Man(b1-4)GlcNAc(b1-4)[Fuc(a1-6)]GlcNAc
In short: as §1

[5] = target: GlcNAc(b1-4)GlcNAc(b1-4)GlcNAc
In short: as §1

[6] = target: GlcNAc(b1-4)GlcNAc(b1-4)GlcNAc(b1-4)GlcNAc(b1-4)GlcNAc
In short: as §1

[7] = target: GlcNAc(b1-6)Gal(b1-4)GlcNAc
In short: as §1

GlcNAc(b1-6)GalNAc = target: GlcNAc(b1-6)GalNAc
In short: as §1

[8] = target: Neu5Ac(a2-3)Gal(b1-3)GalNAc
In short: as §1

[9] = target: Neu5Ac(a2-3)Gal(b1-3)GalNAc(b1-4)[Neu5Ac(a2-3)]Gal(b1-4)Glc
In short: as §1

[10] = target: Neu5Ac(a2-3)Gal(b1-4)GlcNAc(b1-2)Man
In short: as §1

[11] = target: Neu5Ac(a2-3)Gal(b1-4)GlcNAc(b1-2)Man(a1-3)[Neu5Ac(a2-3)Gal(b1-4)GlcNAc(b1-2)Man(a1-6)]Man(b1-4)GlcNAc(b1-4)[Fuc(a1-6)]GlcNAc
In short: as §1

[12] = target: Neu5Ac(a2-3)Gal(b1-4)GlcNAc(b1-2)[Neu5Ac(a2-3)Gal(b1-4)GlcNAc(b1-4)]Man(a1-3)[GlcNAc(b1-4)][Neu5Ac(a2-3)Gal(b1-4)GlcNAc(b1-2)[Neu5Ac(a2-3)Gal(b1-4)GlcNAc(b1-6)]Man(a1-6)]Man(b1-4)GlcNAc(b1-4)GlcNAc
In short: as §1

[13] = target: Neu5Ac(a2-3)Gal(b1-4)GlcNAc(b1-3)Gal(b1-4)GlcNAc(b1-2)Man(a1-3)[Neu5Ac(a2-3)Gal(b1-4)GlcNAc(b1-3)Gal(b1-4)GlcNAc(b1-2)Man(a1-6)]Man(b1-4)GlcNAc(b1-4)GlcNAc
In short: as §1

[14] = target: Neu5Ac(a2-3)Gal(b1-4)[Fuc(a1-3)]GlcNAc(b1-2)Man
In short: as §1

[15] = target: Neu5Ac(a2-3)Gal6S(b1-4)GlcNAc
In short: as §1

[16] = target: Neu5Ac(a2-6)Gal(b1-4)GlcNAc(b1-2)Man(a1-3)[GlcNAc(b1-2)Man(a1-6)]Man(b1-4)GlcNAc(b1-4)GlcNAc
In short: as §1

[17] = target: Neu5Ac(a2-6)Gal(b1-4)GlcNAc(b1-3)Gal(b1-4)GlcNAc(b1-2)Man(a1-3)[Neu5Ac(a2-6)Gal(b1-4)GlcNAc(b1-3)Gal(b1-4)GlcNAc(b1-2)Man(a1-6)]GalNAc
In short: as §1

[18] = target: Neu5Ac(a2-6)Gal(b1-4)GlcNAc(b1-3)Gal(b1-4)GlcNAc(b1-3)GalNAc
In short: as §1

[19] = target: Neu5Ac(a2-6)Gal(b1-4)GlcNAc(b1-3)Gal(b1-4)GlcNAc(b1-6)[Gal(b1-3)]GalNAc
In short: as §1

[20] = target: Neu5Ac(a2-6)Gal(b1-4)GlcNAc(b1-3)Gal(b1-4)[Fuc(a1-3)]GlcNAc(b1-3)Gal(b1-4)[Fuc(a1-3)]GlcNAc
In short: as §1

[21] = target: Neu5Ac(a2-6)GlcNAc(b1-4)GlcNAc(b1-4)GlcNAc
In short: as §1

[22] = target: Neu5Ac(a2-8)Neu5Ac(a2-3)Gal(b1-4)GlcNAc
In short: as §1

[23] = target: Neu5Ac(a2-8)Neu5Ac(a2-3)[Gal(b1-3)GalNAc(b1-4)]Gal(b1-4)Glc
In short: as §1

[24] = target: Neu5Ac(a2-8)Neu5Gc(a2-3)Gal(b1-4)GlcNAc
In short: as §1

[25] = target: Neu5Ac9Ac(a2-3)Gal(b1-3)GlcNAc
In short: as §1

[26] = target: Neu5Gc(a2-8)Neu5Gc(a2-3)Gal(b1-4)GlcNAc(b1-3)Gal(b1-4)GlcNAc
In short: as §1

B1: PX9937D-bvu-500-26-500 (Bacteroides vulgatus) (protein)
chain: DPVSDITDLNYWKTPEQFDSFVFGLHSRFRSHSWNMFLLGEARSDVFGGIPFGGEATQGMERFPYNTLNAENPGISGFGDLYQNINQMNLFISRTLHTDVLTESARNYYLGQVYGLRAYYMYQLYRSWGDVVFTEEPSLGFEVGKLAKAATPAAEIFEQVKKDIESSLSYFGSDYTIKEKKSLWSKAATLMLKADVYLWSAHRDGGEGDARTAKNALVDIQNNISRSNLDLMDTYQGVFAYDNKGNKEIIFTIHNELFEYNLWNGNNDLFPQADYLGKFYNADGTLINTSVENNFGIMRLMVKLENFKKFLPGDTRRDVTLKDVYNKVENGKLELVGVYPHKYWGVMNGSTRVRCDDYPIYRYSDLLLMLAEAKVLLGEDPATEINRVRRRAFGDAYDASTVGFPNQEVDKRPADAVLQERLFEFMLEGKRWYDLRRFGDSYVLDYTPAEPARLLWPINQGALTNNPLLKQTVGY
GalNAc(b1-3)GlcNAc
  glycan array binding signal (z-score): -0.418
[1]
  glycan array binding signal (z-score): -0.405
[2]
  glycan array binding signal (z-score): -0.056
[3]
  glycan array binding signal (z-score): -0.178
[4]
  glycan array binding signal (z-score): -0.298
[5]
  glycan array binding signal (z-score): -0.41
[6]
  glycan array binding signal (z-score): -0.558
[7]
  glycan array binding signal (z-score): 0.08
GlcNAc(b1-6)GalNAc
  glycan array binding signal (z-score): 0.455
[8]
  glycan array binding signal (z-score): -0.219
[9]
  glycan array binding signal (z-score): -0.308
[10]
  glycan array binding signal (z-score): -0.574
[11]
  glycan array binding signal (z-score): -0.13
[12]
  glycan array binding signal (z-score): -0.306
[13]
  glycan array binding signal (z-score): 0.163
[14]
  glycan array binding signal (z-score): 0.114
[15]
  glycan array binding signal (z-score): -0.307
[16]
  glycan array binding signal (z-score): -0.121
[17]
  glycan array binding signal (z-score): 4.23
[18]
  glycan array binding signal (z-score): -0.414
[19]
  glycan array binding signal (z-score): 0.256
[20]
  glycan array binding signal (z-score): 0.021
[21]
  glycan array binding signal (z-score): 0.037
[22]
  glycan array binding signal (z-score): -0.636
[23]
  glycan array binding signal (z-score): -0.284
[24]
  glycan array binding signal (z-score): 10.6
[25]
  glycan array binding signal (z-score): -0.36
[26]
  glycan array binding signal (z-score): -0.056
